This is an account of results in PubChem BioAssay AID651784 (National Center for Advancing Translational Sciences (NCATS), 2012).

Each structure is given as a SMILES string. Inconclusive results are not listed. Calls of active or inactive are those of the source. Calls follow the shape of the dose curve; as a rule, active = well fitted inhibition curve with a large enough effect; inconclusive = small, poorly fitted or top-dose-only effect; inactive = no such curve, though single readings can be large or run the other way.
Potency is read from the fitted curve at half-maximal effect.

This assay is described as follows: Acumen qHTS Assay for Inhibitors of the mTORC1 Signaling Pathway in MEF (Tsc2-/-, p53-/-) Cells: Hit Validation. Also: nearly all actives have a fitted effect of over 65% in size. Particulars: Acumen imaging; activity change, negative = inhibition: at 37.3 µM (top of the series). The text has this: The mammalian target of rapamycin (mTOR) is an intracellular serine/threonine kinase Aberrant regulation of mTOR signaling plays a causative role in a number of human diseases, including cancer, benign tumors such as lymphangioleiomyomatosis (LAM) and Tuberous Sclerosis Complex (TSC), and metabolic diseases such as diabetes and obesity. This project aims to identify inhibitors of ribosomal protein S6 (rpS6) phosphorylation. The phosphorylation of rpS6 is a key event downstream of mTOR activation. The assay uses a phospho-specific antibody of phospho-rpS6 to detect inhibitors of mTOR activation. Mutations in the Tsc1 and Tsc2 genes are the underlying genetic lesions responsible for TSC, causing constitutive activation of the mTORC1 pathway and leading to profound effects on cell metabolism. Aberrant metabolism in cancer has recently received significant attention as a target to develop therapeutic agents in the treatment of cancer.1 As Tsc2-/- cells have lost the ability to respond to energy and growth factor deprivation, these cells are unable to properly down regulate cellular biosynthetic processes in response to metabolic stress, and are thus extremely sensitive to glucose deprivation-induced death.2 A central goal of this project is to explore the unique cell survival and metabolic properties of cells with Tsc1 or Tsc2 by screening for compounds that selectively target the Tsc2-/- MEFs by screening both Tsc2-/- and WT MEF cell lines. We hope to better understand these aspects of TSC physiology in order to exploit them for therapeutic benefit.
NIH Molecular Libraries Probe Production Centers Network [MLPCN]
NIH Chemical Genomics Center [NCGC]
Assay Submitter (PI): Blenis, John; Harvard University
For quantitative high throughput analysis of mTORC1 signaling, we developed a cell-based assay for immuno-fluorescence based detection of rpS6 phosphorylation on the Acumen Explorer that will be used a platform for the primary small molecule screen. Mouse embryonic fibroblasts (MEFs) are cultured in 1536-well plates using DMEM + 10% FBS. Twenty-four hrs after plating, test compounds (solubilized in DMSO) are delivered and incubated with the cells for 24 hrs at 37 degree Celsius. Following the incubation, media with compound is aspirated and the cells are fixed in 4% paraformaldehyde (PFA) containing PBS + 0.2% TX-100. Next, PFA is aspirated, cells are washed two times with PBS plus 0.2% TX-100 and the cells are blocked for 1 hr at room temperature (blocking buffer: LiCOR Blocking Buffer plus 0.2% TX-100). This is followed by aspiration and staining with Alexa-488 conjugated-phospho-rpS6 Ser235/236 antibody for 2 hours at room temperature (Cell Signaling Technology # 4803, 1:50 dilution in blocking buffer). Cells are washed two times with PBS plus 0.2% TX-100, and stained with 10 uM propidium iodide (PI) for 20-25 minutes for cell number measurement (1:500 dilution of Hoescht staining is also added for IN Cell imaging). The plates are scanned on the Acumen Explorer laser scanning instrument (TTP Labtech) using the 488nm laser for simultaneous excitation of the Alexa-488 and PI. […] Fluorescence emission from the PI stain is selected using a 575-640 nm band pass filter. The normalized phospho-S6 staining is calculated as the ratio of the integrated Alexa 488 intensity divided by the integrated PI intensity for the single concentration rapamycin control (7.5 nM) and DMSO columns. […] Inhibition of the pathway is defined based on the normalized phospho-S6 intensity in rapamycin treated cells. Active cells are defined as those with a normalized phospho-S6 staining above this threshold, and each treatment is reported as the % positive cells in the well, where thresholds are defined by selecting wells with the highest and lowest signal and differentiating between the % non-active and % active populations. In addition to the pathway specific phospho-S6 endpoint, the number of PI stained cells from the Acumen is recorded as a measure of cell viability. […]
Background: In qHTS, concentration-response curves come from the screen itself.
For the compound `Cc1ccc(-n2c(/C=C/c3ccc(Br)s3)nc3ccccc3c2=O)cc1C`, the activity change, negative = inhibition was -10.2%.

For `O=C(c1ccccc1)c1ccc2nc(N3CCN(c4ccc(F)cc4)CC3)c3nncn3c2c1`, the Potency is 18.5 µM (active).

On to `COc1ccc(C(=O)Nc2ccc3c(c2)N(C)C(=O)c2ccccc2S3)cc1OC`, for which the Potency is 10.4 µM (active).

On to `CN[C@@H]1C[C@@]2(C)O[C@@H]([C@@H]1OC)n1c3ccccc3c3c4c(c5c6ccccc6n2c5c31)C(=O)NC4`, for which the Potency was 0.0163 µM (active).

With `COc1ccc(S(=O)(=O)NCCc2sc3nc(-c4ccc(C)cc4)nn3c2C)cc1F`, the Potency was 7.36 µM (active).

Take `CCCCOc1ccc(CN2C(=O)C(=O)c3cc(C)ccc32)cc1OC`: the Potency is 0.261 µM (active).

With `Cc1oc(-c2ccc(Cl)cc2)nc1CN1CCC(C(=O)NCCCN2CCN(c3cccc(Cl)c3)CC2)CC1`, the Potency was 5.85 µM (active).

Consider `CCOc1ccc(CN(CCc2ccc3c(c2)OCO3)Cc2ccc(C)cc2)cc1`, for which the activity change, negative = inhibition is -0.408%.

As for `COc1ccc(N2CCN(C(=O)C3CCCN(S(=O)(=O)c4ccc5c(c4)CCCN5C(C)=O)C3)CC2)cc1` (configuration not stated), the Potency was 16.5 µM (active).

For `O=C(NCCc1ccc(Cl)cc1)C(=O)NCC(c1cccs1)S(=O)(=O)c1cccs1` (configuration not stated), the activity change, negative = inhibition is -3.28%.

Turning to `NC(N)=NC(=O)c1nc(Cl)c(N)nc1N`, the activity change, negative = inhibition came out at 57.9%.

Turning to `CCN(CC)C(=O)c1ccc(NC(=O)CCn2nc(-c3ccc(C)cc3)c3ccccc3c2=O)cc1`, the activity change, negative = inhibition was -9.62%.

Consider `COc1ccc2nc(NC(=O)c3nc(S(=O)(=O)Cc4cccc(C)c4)ncc3Cl)sc2c1`, for which the Potency is 2.07 µM (active).

Turning to `Cc1ccccc1-c1nc(CN2C(=O)CN=C(c3ccccc3)c3ccccc32)c(C)o1`, the activity change, negative = inhibition was -13.1%.

Turning to `CCOc1ccc(/C=C/c2nc(C#N)c(NCc3ccccc3)o2)cc1`, the Potency was 1.04 µM (active).

`COc1ccccc1N=c1scc(-c2ccc(S(=O)(=O)N3CCCC3)cc2)n1C`: the Potency is 5.85 µM (active).

On to `Cc1cccc(N(CC(=O)NCCSc2ccc(Cl)cc2)S(=O)(=O)c2ccccc2)c1C`, for which the Potency is 13.1 µM (active).
